Assay results as given in PubChem BioAssay (NCATS).
Where “and” joins values, the source holds several entries; their conditions need not be identical. Equal values may be shown once. Inconclusive results are not listed. Entries that show only a call come without a potency. The source holds several records for some structures; these can differ, active in one and inactive in another. Calls of active or inactive are those of the source. Unless noted, the call rests on the fitted dose curve; in most records, active means well fitted curve in the direction sought with a large enough effect; inconclusive means small, poorly fitted or top-dose-only effect, or another doubt; inactive means no such curve, though single readings can be large; an effect the other way counts as inactive or inconclusive.

How the values were obtained:
[1] = biological target: Luciferin 4-monooxygenase (Photinus pyralis) (UniProt P08659); assay: Biochemical firefly luciferase enzyme assay for NPC (AID 624030); further: nearly all actives have a fitted effect of over 70% in size; further: potency means the concentration at half of the fitted maximal effect
Luciferin 4-monooxygenase (Photinus pyralis), sequence (P08659 whole entry, looked up): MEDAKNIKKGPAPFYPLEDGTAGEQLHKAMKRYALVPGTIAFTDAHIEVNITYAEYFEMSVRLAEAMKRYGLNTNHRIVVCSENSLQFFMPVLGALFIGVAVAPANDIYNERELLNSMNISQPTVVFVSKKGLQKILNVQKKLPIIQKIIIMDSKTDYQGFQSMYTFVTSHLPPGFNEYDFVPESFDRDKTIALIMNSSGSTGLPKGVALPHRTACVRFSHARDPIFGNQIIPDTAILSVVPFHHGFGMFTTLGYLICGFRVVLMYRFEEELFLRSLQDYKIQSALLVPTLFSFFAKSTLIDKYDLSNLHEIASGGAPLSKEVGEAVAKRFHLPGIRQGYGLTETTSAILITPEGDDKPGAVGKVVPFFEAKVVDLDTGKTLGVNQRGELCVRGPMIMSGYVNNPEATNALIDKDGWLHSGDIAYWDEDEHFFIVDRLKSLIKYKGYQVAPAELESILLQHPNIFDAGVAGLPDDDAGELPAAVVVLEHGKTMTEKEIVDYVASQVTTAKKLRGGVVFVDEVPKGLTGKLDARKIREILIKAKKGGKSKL
In short: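 Counter-screen for direct inhibition of the luciferase enzyme by approved-drug library compounds, run at 10 nM enzyme in 50 mM Tris acetate (final). Luminescence was read within 5 min of enzyme-buffer addition and normalized to PTC124 versus DMSO (0%).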

[2] = S16 Schwann cell viability assay (CellTiter-Glo assay) (AID 624031);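 further: cellular ATP luminescence as a viability measure; nearly all actives have a fitted effect of over 70% in size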
In short: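 Native S16 rat Schwann cells in DMEM/10% FBS without phenol red were incubated overnight, then exposed to compounds for 24 h at 37 °C/5% CO2. Viability was read as ATP luminescence (CellTiter-Glo), normalized to no-cell wells and DMSO (0%).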

[3] = S16 Schwann cell PMP22 intronic element firefly luciferase assay (AID 624032); further: nearly all actives have a fitted effect of over 30% in size
In short: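 Rat S16 Schwann cells stably carrying a PMP22 intronic element-driven Fluc reporter were seeded overnight, then exposed to compounds for 24 h at 37 °C. Luminescence was normalized to PTC124 (positive control) and DMSO (0% activity).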

[4] = S16 Schwann cell PMP22 intronic element beta-lactamase assay (AID 624044; calls by dose curve; further: nearly all actives have a fitted effect of over 15% in size); details: S16 rat Schwann cells, PMP22 element beta-lactamase FRET, 24 h; ratio activity, negative = inhibition: at 38.3 µM (top of the series) unless noted
In short: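 Beta-lactamase reporter under a PMP22 intronic regulatory element in stable S16 rat Schwann cells; 24 h compound exposure. 460 nm blue signal normalized between DMSO (0%) and potassium clavulanate, with 535 nm FRET tracking viability; curves classed by r2 and response.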

[5] = qHTS assay for small molecule agonists of the antioxidant response element (ARE) signaling pathway (AID 651741; active means well fitted activation curve with a large enough effect in the signal ratio; the % refers to the signal ratio; further: potency means the concentration at half of the fitted maximal effect)
In short: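 Beta-lactamase reporter expression driven by the antioxidant response element in HepG2 cells was detected by fluorescence with LiveBLAzer B/G FRET substrate (2 h, room temperature) following 16 h compound treatment at 37 C.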

[6] = qHTS assay for small molecule activators of the nuclear factor-kappa B (NF-kB) signaling pathway (AID 651749; active means well fitted activation curve with a large enough effect in the signal ratio; the % refers to the signal ratio); details: NF-kB-bla ME-180 cells, beta-lactamase FRET ratio, 16 h; stronger effect = higher value
In short: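 Beta-lactamase reporter expression, controlled by NF-kB response elements in ME-180 cells, was quantified fluorometrically via FRET disruption; cells at 2,000/well had been incubated with 23 nL test compound for 16 hr.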

[7] = qHTS assay for environmental chemicals that activate the Aryl hydrocarbon Receptor (AhR) signaling pathway (AID 651777); details: 1A2-DRE human hepatoma cells, luciferase, 24 h; activation: stronger effect = higher value; further: nearly all actives have a fitted effect of over 15% in size
In short: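 Human hepatoma 1A2-DRE cells, stably carrying a dioxin response element and CYP1A2 promoter driving luciferase, were exposed to compounds for 24 hr at 37 C and 5% CO2. Luciferase signal was then read after 30 min One-Glo at room temperature.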

[8] = biological target: Peroxisome proliferator-activated receptor alpha (Homo sapiens) (UniProt Q07869); assay: qHTS assay for small molecule agonists of the peroxisome proliferator-activated receptor alpha (PPARalpha) signaling pathway (AID 651778); details: PathHunter PPARalpha complementation, chemiluminescence, 6 h; stronger effect = higher value
Peroxisome proliferator-activated receptor alpha (Homo sapiens), sequence (Q07869 whole entry, looked up): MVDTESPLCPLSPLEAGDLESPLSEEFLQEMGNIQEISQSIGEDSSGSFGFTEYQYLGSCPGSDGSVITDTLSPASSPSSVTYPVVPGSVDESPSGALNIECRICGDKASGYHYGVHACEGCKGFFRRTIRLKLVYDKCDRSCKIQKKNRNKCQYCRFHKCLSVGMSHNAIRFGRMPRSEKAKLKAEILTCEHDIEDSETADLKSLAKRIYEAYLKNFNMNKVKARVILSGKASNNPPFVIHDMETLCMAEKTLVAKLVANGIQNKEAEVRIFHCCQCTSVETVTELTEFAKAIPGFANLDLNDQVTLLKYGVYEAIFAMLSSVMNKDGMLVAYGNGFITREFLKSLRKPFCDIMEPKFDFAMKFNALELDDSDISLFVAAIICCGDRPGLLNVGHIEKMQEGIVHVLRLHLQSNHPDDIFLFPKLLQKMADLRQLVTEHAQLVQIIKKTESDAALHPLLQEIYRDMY
In short: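 Cells plated at 2,000/well and held overnight at 37 C, 5% CO2, then compound added by pin tool for 6 hr; after PathHunter detection reagent and 60 min at room temperature, chemiluminescence from enzyme complementation was read.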

[9] = qHTS assay for small molecule disruptors of the mitochondrial membrane potential - 1 hr assay (AID 651754; calls by dose curve; further: nearly all actives have a fitted effect of over 35% in size)
In short: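 Read-out: dye fluorescence at 490 nm ex/535 nm em (monomers) and 540 nm ex/590 nm em (aggregates) in HepG2 cells. Compound exposure 1 hr at 37C, followed by 30 min dye loading.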

[10] = qHTS assay for small molecule disruptors of the mitochondrial membrane potential - 5 hr assay (AID 651755; calls by dose curve; further: nearly all actives have a fitted effect of over 40% in size)
In short: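 Seed HepG2 overnight, add compound, incubate 5 hr at 37C and 5% CO2, stain 30 min with Mito-MPS, then measure monomer (490/535 nm) and aggregate (540/590 nm) fluorescence.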

[11] = biological target: Tumor necrosis factor (Homo sapiens) (UniProt P01375); assay: qHTS assay to identify small molecules that stimulate Tumor Necrosis Factor-alpha (TNF-alpha) secretion (AID 651757; active means well fitted curve in the direction sought with a large enough effect in the signal ratio; the % refers to the signal ratio)
Tumor necrosis factor (Homo sapiens), sequence (P01375 whole entry, looked up): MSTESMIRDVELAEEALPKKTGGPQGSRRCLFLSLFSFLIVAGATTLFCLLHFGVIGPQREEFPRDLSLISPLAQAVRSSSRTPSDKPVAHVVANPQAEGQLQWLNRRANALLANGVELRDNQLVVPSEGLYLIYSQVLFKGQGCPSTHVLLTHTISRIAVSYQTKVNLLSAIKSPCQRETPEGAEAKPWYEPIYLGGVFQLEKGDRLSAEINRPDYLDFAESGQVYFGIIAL
In short: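 THP-1 cells, 3000/well; compound 17 hrs, 37 C; add cryptate/XL665 anti-TNF-alpha antibody pair; 3 hr RT; TR-FRET (HTRF) read of secreted TNF-alpha. Quantitative HTS format.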

[12] = biological target: Nuclear receptor ROR-gamma (Homo sapiens) (UniProt P51449); assay: qHTS assay for small molecule antagonists of the retinoid-related orphan receptor gamma (ROR-gamma) signaling pathway (AID 651802);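 further: CHO cells with doxycycline-induced ROR-gamma expression; luciferase reporter luminescence driven by ROR response element; nearly all actives have a fitted effect of over 60% in size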
Nuclear receptor ROR-gamma (Homo sapiens), sequence (P51449 whole entry, looked up): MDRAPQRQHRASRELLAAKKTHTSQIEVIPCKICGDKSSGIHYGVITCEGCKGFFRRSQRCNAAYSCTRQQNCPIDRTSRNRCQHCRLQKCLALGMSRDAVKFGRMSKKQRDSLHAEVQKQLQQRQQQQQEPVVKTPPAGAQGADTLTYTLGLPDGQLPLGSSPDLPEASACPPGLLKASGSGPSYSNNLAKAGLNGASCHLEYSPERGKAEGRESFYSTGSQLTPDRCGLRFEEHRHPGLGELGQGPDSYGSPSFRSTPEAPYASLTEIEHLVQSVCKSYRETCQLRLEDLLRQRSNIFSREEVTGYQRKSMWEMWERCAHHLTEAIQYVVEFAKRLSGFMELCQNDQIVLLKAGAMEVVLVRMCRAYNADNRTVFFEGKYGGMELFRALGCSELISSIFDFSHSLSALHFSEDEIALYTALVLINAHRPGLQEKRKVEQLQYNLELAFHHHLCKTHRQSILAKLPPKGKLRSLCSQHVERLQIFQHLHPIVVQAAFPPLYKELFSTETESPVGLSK
In short: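 Luciferase read-out: ONE-Glo luminescence after 30 min at room temperature, following 16hr doxycycline induction at 37C, 5% CO2 of CHO cells with TET-inducible ROR and RORE-LUC reporter; decreased luminescence = reduced reporter activity.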

[13] = qHTS assay to identify small molecules that stimulate interleukin-8 (IL-8) secretion (AID 651758; active means well fitted activation curve with a large enough effect in the signal ratio; the % refers to the signal ratio)
In short: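 Quantitative HTS in THP-1 monocytic cells at 2000 cells per well, with 16 hrs compound incubation at 37 C. IL-8 in the medium was then quantified by HTRF immunoassay, read after 1-3 hrs at room temperature.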

## C[C@H](O)CN(C)C
[1]
  Potency: inactive
[2]
  Potency: inactive
[3]
  Potency: inactive

## CC(C)Cc1ccc([C@@H](C)C(=O)NS(C)(=O)=O)cc1
[1]
  Potency: inactive
[2]
  Potency: inactive
[3]
  Potency: inactive

## O=C1c2ccccc2CN2C(=O)c3ccccc3CN12
[1]
  Potency: inactive
[2]
  Potency: inactive
[3]
  Potency: inactive
[4]
  ratio activity, negative = inhibition: 0.507% (inactive)

## CCCC(=O)O
[1]
  Potency: inactive
[2]
  Potency: inactive
[3]
  Potency: inactive

## O=C(NNCS(=O)(=O)O)c1ccncc1
[1]
  Potency: inactive
[2]
  Potency: inactive
[3]
  Potency: inactive
[4]
  ratio activity, negative = inhibition: -19.9% (active)

## CCC(O)c1ccccc1 (stereo unspecified)
[1]
  Potency: inactive
[2]
  Potency: inactive
[3]
  Potency: inactive

## O=C(NCCNCC(O)COc1ccc(O)cc1)N1CCOCC1 (stereo unspecified)
[1]
  Potency: inactive
[2]
  Potency: inactive
[3]
  Potency: inactive
[4]
  ratio activity, negative = inhibition: 1.92% (inactive)

## NC(=O)[C@H]1O[C@@H](O)[C@H](O)[C@@H](O)[C@@H]1O
[1]
  Potency: inactive
[2]
  Potency: inactive
[3]
  Potency: inactive

## CCCCCCCCCCCCCCCCCCCCCC(=O)Nc1ccn([C@@H]2O[C@H](CO)[C@@H](O)[C@@H]2O)c(=O)n1
[1]
  Potency: inactive
[2]
  Potency: inactive
[3]
  Potency: inactive
[4]
  ratio activity, negative = inhibition: -0.57% (inactive)

## CCCOc1cc(N)ccc1C(=O)OCCN(CC)CC
[1]
  Potency: inactive
[2]
  Potency: inactive
[3]
  Potency: inactive
[4]
  ratio activity, negative = inhibition: 1.14% [at 17.1 µM] (inactive)

## S=C=Nc1ccc(N=C=S)cc1
[1]
  Potency: inactive
[2]
  Potency: inactive
[3]
  Potency: inactive

## O=C(O)c1ccc(OCCn2ccnc2)cc1
[1]
  Potency: inactive
[2]
  Potency: inactive
[3]
  Potency: inactive

## CN1c2c(nc(N)[nH]c2=O)NCC1CNc1ccc(C(=O)NC(CCC(=O)O)C(=O)O)cc1 (stereo unspecified)
[1]
  Potency: inactive
[2]
  Potency: inactive
[3]
  Potency: inactive

## O=C(O)CCC/C=C\C[C@@H]1[C@@H](/C=C/[C@@H](O)COc2cccc(Cl)c2)[C@H](O)C[C@@H]1O
[1]
  Potency: inactive
[2]
  Potency: inactive
[3]
  Potency: inactive

## COc1ccc(/C=N/NC(=O)c2ccncc2)c(C(=O)O)c1OC
[1]
  Potency: inactive
[2]
  Potency: inactive
[3]
  Potency: inactive

## CN1C(=O)C[C@@H](C(=O)N[C@@H](Cc2cnc[nH]2)C(=O)N2CCC[C@H]2C(N)=O)NC1=O
[1]
  Potency: inactive
[2]
  Potency: inactive
[3]
  Potency: inactive

## Cc1cc(=O)c(C(=O)N[C@@H](C(=O)N[C@@H]2C(=O)N3C(C(=O)O)=C(CSc4nnnn4C)CS[C@H]23)c2ccc(O)cc2)c[nH]1
[1]
  Potency: inactive
[2]
  Potency: inactive
[3]
  Potency: inactive
[4]
  ratio activity, negative = inhibition: 0.254% (inactive)

## CC(C)=CCC/C(C)=C/C=C/C(C)=C/C=C/C(C)=C/C=C/C=C(C)/C=C/C=C(C)/C=C/C=C(\C)CCC=C(C)C
[1]
  Potency: inactive
[2]
  Potency: inactive
[3]
  Potency: inactive

## O=C1CCC(c2ccccc2)(C2CCN(Cc3ccccc3)CC2)C(=O)N1 (stereo unspecified)
[1]
  Potency: inactive
[2]
  Potency: inactive
[3]
  Potency: inactive
[4]
  ratio activity, negative = inhibition: 1.84% (inactive)

## CCOC(=O)c1c[nH]c2cc(OCC(C)C)c(OCC(C)C)cc2c1=O
[1]
  Potency: inactive
[2]
  Potency: inactive
[3]
  Potency: inactive

## CN1CCc2c(c3ccccc3n2Cc2ccccc2)C1
[1]
  Potency: inactive
[2]
  Potency: inactive
[3]
  Potency: inactive

## O=C(O)[C@H]1CN(C/C=C/P(=O)(O)O)CCN1
[1]
  Potency: inactive
[2]
  Potency: inactive
[3]
  Potency: inactive

## COC(=O)CC[C@H](N)C(=O)O
[1]
  Potency: inactive
[2]
  Potency: inactive
[3]
  Potency: inactive
[4]
  ratio activity, negative = inhibition: -5.51% (inactive)

## CNC(=O)OCc1cccc(COC(=O)NC)n1
[1]
  Potency: inactive
[2]
  Potency: inactive
[3]
  Potency: inactive

## CN(C)CCCSc1ccccc1NC(=O)/C=C/c1ccccc1
[1]
  Potency: inactive
[2]
  Potency: inactive
[3]
  Potency: inactive

## CC(O)CN(C)C (stereo unspecified)
[1]
  Potency: inactive
[2]
  Potency: inactive
[3]
  Potency: inactive
[4]
  ratio activity, negative = inhibition: 6.7% (inactive)

## COc1ccc(C(=O)c2ccc(C)cc2)c(O)c1
[1]
  Potency: 14.4 µM (active)
[2]
  Potency: inactive
[3]
  Potency: inactive
[4]
  ratio activity, negative = inhibition: 6.33% (inactive)

## C=C(C)C1CC=C(C)CC1 (stereo unspecified)
[1]
  Potency: inactive
[2]
  Potency: inactive
[3]
  Potency: inactive
[4]
  ratio activity, negative = inhibition: -0.885% (inactive)
[5]
  Potency: inactive and 1.12 mM (active)
[6]
  activation: -0.265% (inactive) and 0.532% (inactive)
[7]
  activation: -2.32% (inactive) and -0.122% (inactive)
[8]
  max response: -1.15% (inactive) and 0.153% (inactive)

## CS(=O)(=O)OCC(O)C(O)COS(C)(=O)=O (stereo unspecified)
[1]
  Potency: inactive
[2]
  Potency: inactive
[3]
  Potency: inactive
[4]
  ratio activity, negative = inhibition: 2.66% (inactive)

## O=[n+]1ccn([O-])c2ccccc21
[1]
  Potency: inactive
[2]
  Potency: inactive
[3]
  Potency: inactive
[4]
  ratio activity, negative = inhibition: 6.86% (inactive)

## CC(C)[C@@H](N)C(=O)O
[1]
  Potency: inactive
[2]
  Potency: inactive
[3]
  Potency: inactive
[4]
  ratio activity, negative = inhibition: 0.806% (inactive)

## CC(=O)Nc1ccc(OC(=O)c2ccccc2O)cc1
[1]
  Potency: 25.6 µM (active)
[2]
  Potency: inactive
[3]
  Potency: inactive
[4]
  ratio activity, negative = inhibition: 1.52% (inactive)

## O=C1NCCN1c1ncc([N+](=O)[O-])s1
[1]
  Potency: inactive
[2]
  Potency: inactive
[3]
  Potency: inactive
[4]
  ratio activity, negative = inhibition: 1.39% [at 17.1 µM] (inactive)

## CN(CCO)CC(O)Cn1cnc2c1c(=O)n(C)c(=O)n2C (stereo unspecified) (tested in a mixture with another compound)
[1]
  Potency: inactive
[2]
  Potency: inactive
[3]
  Potency: inactive
[4]
  ratio activity, negative = inhibition: 1.27% (inactive)
[5]
  Potency: inactive
[6]
  activation: 1.88% (inactive)
[7]
  activation: -0.921% (inactive)
[8]
  max response: -0.0909% (inactive)

## CO/N=C(/C(=O)N[C@@H]1C(=O)N2C(C(=O)O)=C(COC(N)=O)CS[C@H]12)c1ccco1
[1]
  Potency: inactive
[2]
  Potency: inactive
[3]
  Potency: inactive
[4]
  ratio activity, negative = inhibition: 0.236% (inactive)
[5]
  Potency: 42.2 µM (active)
[6]
  activation: -0.141% (inactive)
[9]
  Potency: inactive
[10]
  Potency: inactive
[11]
  Potency: inactive
[7]
  activation: -0.274% (inactive)
[8]
  max response: -0.921% (inactive)
[12]
  Potency: inactive

## OB(O)O
[1]
  Potency: inactive
[2]
  Potency: inactive
[3]
  Potency: inactive
[4]
  ratio activity, negative = inhibition: 0.47% (inactive)
[5]
  Potency: inactive
[9]
  Potency: inactive
[10]
  Potency: inactive
[11]
  Potency: inactive
[13]
  Potency: inactive
[7]
  activation: 0.198% (inactive) and -2.21% (inactive)
[8]
  max response: -2.01% (inactive) and 0.448% (inactive)
[12]
  Potency: inactive
